In the supplement of paper PMC3334620:
The full ranking holds about 33,000 sequences; the median of “E-score (-0.5 to 0.5)” is about -0.035, and the highest 2% start at about 0.35. For the sample, the highest values were picked, then their nearest neighbours and some sequences at random.

Target: T1, Pdr3 (UniProt P33200)
T1 sequence: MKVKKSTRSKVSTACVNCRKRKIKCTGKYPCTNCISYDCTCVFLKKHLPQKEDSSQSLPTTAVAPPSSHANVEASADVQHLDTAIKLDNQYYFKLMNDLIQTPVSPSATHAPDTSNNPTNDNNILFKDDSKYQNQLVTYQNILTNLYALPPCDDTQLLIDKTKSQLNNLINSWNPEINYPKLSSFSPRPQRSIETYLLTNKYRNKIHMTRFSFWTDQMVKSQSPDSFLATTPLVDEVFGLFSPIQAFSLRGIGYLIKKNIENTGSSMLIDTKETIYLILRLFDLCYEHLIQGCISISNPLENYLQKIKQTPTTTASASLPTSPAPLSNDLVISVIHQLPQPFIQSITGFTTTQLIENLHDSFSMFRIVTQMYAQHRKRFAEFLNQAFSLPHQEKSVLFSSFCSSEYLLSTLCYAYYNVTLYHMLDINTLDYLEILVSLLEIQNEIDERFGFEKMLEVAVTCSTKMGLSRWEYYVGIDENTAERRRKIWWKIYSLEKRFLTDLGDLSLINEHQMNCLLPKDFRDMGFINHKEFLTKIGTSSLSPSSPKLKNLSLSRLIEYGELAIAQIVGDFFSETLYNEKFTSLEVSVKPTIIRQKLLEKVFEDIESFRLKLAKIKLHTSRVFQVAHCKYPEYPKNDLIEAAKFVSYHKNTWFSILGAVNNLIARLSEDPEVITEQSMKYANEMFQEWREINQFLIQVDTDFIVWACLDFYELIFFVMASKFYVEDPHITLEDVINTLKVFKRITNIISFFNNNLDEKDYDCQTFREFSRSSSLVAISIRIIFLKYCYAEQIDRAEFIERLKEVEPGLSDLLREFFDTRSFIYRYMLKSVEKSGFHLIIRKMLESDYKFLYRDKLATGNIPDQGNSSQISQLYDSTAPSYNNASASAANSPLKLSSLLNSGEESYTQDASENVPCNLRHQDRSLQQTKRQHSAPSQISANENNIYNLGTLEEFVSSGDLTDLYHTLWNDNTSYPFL
Assay: PBM E-score (8-mer binding enrichment) (E-score (-0.5 to 0.5)); higher = stronger / more preferred TF binding
Details: protein concentration: 200 nM; construct: GST-full length
Outline: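 Universal all-10-mer Agilent arrays, double-stranded by primer extension on fresh or once-stripped slides, were probed with about 100-200 nM GST-tagged yeast transcription factors made by PURExpress. Fluorescent anti-GST detected bound protein, and masliner normalised the scans. E-scores from the Universal PBM Analysis Suite were given to each ungapped eight-base word pooled with its reverse complement.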

| Sequence | PBM E-score |
| --- | --- |
| ATCAGGAT | 0.113 |
| GCCCGGAC | 0.282 |
| TCACGAAA | 0.0507 |
| CGCTTCCC | 0.0936 |
| AAGTTCCC | 0.14 |
| GACCTATA | 0.0796 |
| GGGGATAA | 0.0548 |
| ATGTTATC | 0.0774 |
| AGGGCCCG | 0.182 |
| CAGACCCG | 0.279 |
| ACTTAACC | -0.166 |
| GAGGCGAA | 0.0545 |
| CTGGATCC | 0.285 |
| GCAGGAAA | -0.081 |
| GCGCCGAA | 0.241 |
| CTGGTCTA | -0.254 |
| ACTCTGCA | -0.125 |
| GTGCCGGA | 0.369 |
| ACGGATCA | 0.366 |
| AGGGCCTG | -0.195 |
| CTCCGTAC | 0.162 |
| GATCGCCC | 0.00089 |
| GTTCCAAA | -0.00321 |
| AACCCTGT | -0.104 |
| ACCGGGAT | 0.357 |

| Sequence | PBM E-score |
| --- | --- |
| AATCGGAT | 0.317 |
| CAGTTACC | -0.0312 |
| CCCGCCGG | 0.373 |
| CCCGCCGC | 0.27 |
| ACTACGGG | 0.118 |
| CTAGAACA | 0.0618 |
| CCGGGTCC | 0.365 |
| CGGGATAA | 0.408 |
| CGCAGATC | -0.0483 |
| AAGCCGTC | 0.178 |
| CTTTCCAA | -0.0271 |
| CCACCGGC | 0.204 |
| GGAGCACA | 0.0257 |
| AATACCCC | 0.188 |
| ATAACGGC | 0.135 |
| AGGGGCAC | -0.293 |
| GTGCGGAA | 0.366 |
| AGGTTCCC | -0.0087 |
| CATGGAAC | -0.0483 |
| CTTGCCTC | 0.0139 |
| CAGTCGGC | 0.0494 |
| GGTTGCCA | 0.233 |
| CCGGGGCA | 0.235 |
| ATCGGATA | 0.325 |
| CTCCGGGC | 0.236 |

| Sequence | PBM E-score |
| --- | --- |
| ACCCGGCG | 0.276 |
| ATAGGAGA | -0.363 |
| GGGCCCCA | 0.092 |
| ACGATCCA | -0.0267 |
| CGGATATC | 0.391 |
| CACGGGAA | 0.223 |
| GGGCATTA | -0.0343 |
| GCTCTGAA | -0.126 |
| CTGAAGCA | -0.199 |
| CGTCCGGA | 0.433 |
| TCGCCACA | -0.00326 |
| AGCCGGAG | 0.362 |
| TGGAACAA | -0.0164 |
| TGGGAAAA | -0.104 |
| CGGGATCA | 0.344 |
| ACATTTAT | -0.248 |
| ATCCGAAT | 0.365 |
| CCGCCCCG | 0.435 |
| CTGGAAGA | -0.108 |
| AATCCGTA | 0.165 |
| CGCGGATC | 0.431 |
| GCTCGGAA | 0.413 |
| GACATCTA | -0.0109 |
| ATCCCTGG | -0.0752 |
| CGGAAGTC | 0.421 |

| Sequence | PBM E-score |
| --- | --- |
| AGGAAGCG | 0.0228 |
| AAGCCGGA | 0.392 |
| AGTTCCAC | -0.00065 |
| CCATTCCA | 0.0798 |
| GGGCGGAC | 0.373 |
| ACGTCCCG | 0.279 |
| CTTCGCGC | 0.274 |
| AACTTCCT | -0.108 |
| GGAACGGA | 0.431 |
| CCGCTCCC | 0.151 |
| GACGCTAA | -0.213 |
| AGCCGGAC | 0.345 |
| ACGCGGAC | 0.229 |
| CCGATCCA | 0.155 |
| ATCCCGAG | 0.395 |
| CTGAGTGA | 0.179 |
| TCAACACA | -0.0355 |
| CCGGCCGA | 0.372 |
| AAGGATCA | -0.14 |
| CCAACGGC | -0.0155 |
| AGGAAGAA | -0.186 |
| GCCGCGCA | 0.188 |
| ACTACCCT | -0.179 |
| CCCCCCGG | 0.132 |
| ATCCTGGG | -0.104 |

| Sequence | PBM E-score |
| --- | --- |
| ACTTCCGG | 0.42 |
| GCGCCGCA | 0.151 |
| ATATTCCC | 0.266 |
| ATTCACCG | 0.254 |
| GGAACCTA | 0.3 |
| ATTCCGTG | 0.467 |
| CGGAAACA | 0.451 |
| TGGAACCA | 0.188 |
| CGGAGCAG | 0.403 |
| ATGACCCA | -0.0734 |
| CGGACCCG | 0.392 |
| ACTAAACT | -0.121 |
| ACCTCGGG | 0.158 |
| CGCGGAAA | 0.476 |
| ATCCGGGC | 0.386 |
| CCCCGAAC | 0.129 |
| GAGACCGA | 0.0506 |
| ACGGAATC | 0.465 |
| CGCGGGAA | 0.429 |
| CCGGGGTA | 0.341 |
| AGGAAGGA | -0.363 |
| CAGTTGGA | -0.0903 |
| GAGTTGGC | 0.115 |
| CAGATCCG | 0.314 |
| ACGGATCC | 0.445 |

| Sequence | PBM E-score |
| --- | --- |
| TACCTAGA | -0.195 |
| ACGTCTCG | -0.0164 |
| GTTCAAAC | -0.0193 |
| CAGTGAGG | -0.309 |
| GGTATTAC | 0.225 |
| CAATAGAG | -0.166 |
| ATTTCCCC | 0.0635 |
| GGCCGGAA | 0.431 |
| AACTCCGT | 0.271 |
| CCGGATCG | 0.391 |
| GCAGAATA | -0.0373 |
| ATGGAACG | 0.0401 |
| GGAGGAAA | 0.0123 |
| ATTTCCAC | 0.131 |
| AGGTCCGA | 0.305 |
| CGGCAGCA | 0.109 |
| CGTACGGA | 0.281 |
| ACTCCGAT | 0.203 |
| ACCTTTCT | -0.129 |
| GCACGGAA | 0.451 |
| AGCAGACT | -0.189 |
| AACACAGT | -0.0579 |
| AAACCCGC | 0.258 |
| TTGGAAAA | -0.141 |
| ATCCGCAT | 0.267 |

| Sequence | PBM E-score |
| --- | --- |
| CTGCTCCC | -0.0396 |
| ACCATACG | -0.0138 |
| TACACGGA | 0.3 |
| ATTGCGAA | -0.0818 |
| ACCGGAGG | 0.281 |
| ATCAAAGA | -0.143 |
| CATCCGTA | 0.282 |
| CAGGTGCA | 0.0121 |
| GACTCACC | -0.126 |
| GAAACGGA | 0.395 |
| AAACCGGA | 0.346 |
| ACCCCCGG | 0.17 |
| ATCCCAGA | -0.204 |
| AGGGAAAT | -0.115 |
| ATAGTTAA | -0.038 |
| TGCGGACA | 0.237 |
| ATATCCGG | 0.384 |
| CCGTCGGA | 0.361 |
| TAGCCGAA | 0.0812 |
| CCCCCGGG | 0.364 |
| CCAGTTCC | 0.318 |
| CTACGGAG | 0.246 |
